# ROMK mod: modulators of human ROMK potassium channel; AID 1918; hit rate 2% among 130,000; B-score at 10 µM; Tet-inducible ROMK, thallium flux fluorescence; actives lie on both sides; P48048;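 active means signal ratio slope over the read window, or its plate-corrected B-score, at least 3 SD from the plate mean, either direction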;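 further: B-score of the F/F0 ratio slope over 7 to 12 s after thallium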
# Target sequence (P48048 whole entry, looked up): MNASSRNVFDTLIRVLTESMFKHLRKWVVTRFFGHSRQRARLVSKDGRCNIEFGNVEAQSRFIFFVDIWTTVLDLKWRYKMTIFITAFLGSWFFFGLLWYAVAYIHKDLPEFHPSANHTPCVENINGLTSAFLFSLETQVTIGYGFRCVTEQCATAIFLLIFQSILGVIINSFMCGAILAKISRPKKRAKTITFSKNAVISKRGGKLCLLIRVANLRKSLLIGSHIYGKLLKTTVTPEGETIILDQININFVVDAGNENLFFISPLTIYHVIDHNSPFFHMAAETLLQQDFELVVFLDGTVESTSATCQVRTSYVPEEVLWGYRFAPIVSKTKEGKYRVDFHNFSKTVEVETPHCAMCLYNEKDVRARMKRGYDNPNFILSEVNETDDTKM
# L major viab: inhibitors of Leishmania major promastigote growth | AID 1063 | inhibition, % at 10 µM | Leishmania major promastigotes, resazurin fluorescence viability | hit rate 9% among 200,000; in the data active means inhibition above about 50%;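 further: promastigotes grown with compound for 44 hours at 28 °C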
# Cl transport mod: modulates chloride dependent transport by human KCC2. AID 1456. Q9H2X9. hit rate 2.2% among 190,000. B-score of Tl+ flux slope (higher = more flux/activation; lower = inhibition) at 10 µM. KCC2 cells, thallium flux FluoZin-2 fluorescence;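 active means thallium flux slope and its plate-corrected score both differing from the plate sample mean at a set confidence after two filtering rounds, in either direction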;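 further: slope of fluorescence scaled to starting intensity during 10 to 20 s after thallium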
# WT yeast gro inh: growth inhibition of WT yeast, mitochondrial fusion screen; mitochondrial fusion phenotypic screen, WT strain; inhibition, % at 10 µM; hit rate 2.1% among 190,000; AID 1362; in the data active means inhibition above about 58%; tested in S. cerevisiae
# Calpain2 inh: blocks pig calpain II enzyme activity; purified calpain II, fluorogenic peptide substrate, 30 min; inhibition, % at 16 µM; hit rate 0.37% among 220,000; AID 1236;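 active means inhibition above about 50%, limit read from the data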
# Lmaj promast 1uM: inhibitors of Leishmania major promastigote growth, repeat at 1 uM; shares compounds with L major viab; L. major promastigote growth, resazurin fluorescence, 48 h; inhibition, % at 1 µM; hit rate 13% among 1,100;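 active means inhibition above about 50% in both repeat tests, limit read from the data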
# A number is an active result; n = inactive; x = no result shown. Only some compounds are listed: those with a hit (about 12% of all), similar ones and a draw of the others.
SMILES,ROMK mod,L major viab,Cl transport mod,WT yeast gro inh,Calpain2 inh,Lmaj promast 1uM
CCOC(=O)c1c(C)oc2ccc(O)c(CN3CCCCC3)c12,x,88,n,n,n,n
CC1(C)CC2(CC(c3ccccc3F)c3cc(Cl)c(O)cc3O2)NC(=S)N1 (configuration not stated),n,83,n,n,n,n
COc1ccc(-c2nc(NC(=O)c3cc(C(C)(C)C)nn3C)sc2C)cc1,n,70.2,n,n,n,n
Cc1c(C(=O)NCC2COc3ccccc3O2)oc2ccc(S(=O)(=O)N3CC(C)CC(C)C3)cc12 (configuration not stated),n,59,x,n,n,n
CCOC(=O)N1CCC(NS(=O)(=O)c2cc3c(cc2Cl)NC(=O)CO3)CC1,x,55,x,n,n,n
Cc1ccc2c(c1)c(=O)c1c3n2CCN(C(=O)CCl)C3CC1 (configuration not stated),n,100,n,n,n,57
C=CCOc1ccc2ccccc2c1/C=N/O,n,51,n,n,n,n
CCN(CC)CC(=O)Nc1ccc2c(c1)N(C(=O)CN(CC)CC)c1ccccc1CC2,n,99.3,x,n,n,n
N#CC(c1cccc(Cl)c1)c1ccc2c(C(F)(F)F)cc(C(F)(F)F)nc2n1 (configuration not stated),3.19,99.8,28.9,81.2,63.3,59.5
COc1ccccc1NC(=O)Cn1c(=O)n(-c2ccccc2)c(=O)c2oc3ccccc3c21,n,n,n,n,n,x
CCc1nc(NCCO)c(C#N)c2c1CSC(C)(C)C2,x,x,n,x,n,x
COc1ccccc1CO/N=C/c1cccn1-c1nccc(N(C)C)c1C#N,n,71,n,n,n,n
COc1cccc2c(=O)c(C/C=C(/C)Cl)c(C)[nH]c12,x,100.4,n,n,n,99.3
COc1ccc(C(N)CCc2ccc(C)o2)cc1 (configuration not stated),n,54,n,n,n,n
Cc1nc2ccccn2c1C(=O)NNC(=S)Nc1ccc(Cl)cc1,n,n,n,n,n,x
CC(C)N(CC#CCC(O)(c1ccccc1)c1ccccc1)CCO,n,n,n,n,n,x
S=C1NCCNC(=S)NCCOCCN1,n,n,n,n,n,x
O=C(N/N=C/c1ccc(Sc2nc3ccccc3s2)c([N+](=O)[O-])c1)c1ccccn1,x,n,n,n,x,x
CCC1CCCCN1CC(O)Cn1c2ccccc2n2c(=O)cc(C)c(C#N)c12 (configuration not stated),n,81,n,n,n,n
Cc1ccc(S(=O)(=O)NNC(=O)C2CCN(Cc3ccccc3)CC2)cc1,x,85,x,n,n,n
Cc1ccc(CNC(=O)COC(=O)c2cncc(Br)c2)cc1,n,n,n,n,n,x
CCN(C(=O)c1ccc(C(C)(C)C)cc1)c1nnc(Cn2nnc3ccccc32)s1,n,54,n,n,n,n
CCc1ccc(N(CC(=O)Nc2ccc(OC)cc2OC)S(C)(=O)=O)cc1,x,n,n,n,n,x
Cc1cc(C)nc(/N=c2/ssnc2Cl)c1,n,99,n,63,n,94
Cc1occc1C(=O)NNC(=O)C1CCCCC1,n,72,n,n,n,n
SMILES,ROMK mod,L major viab,Cl transport mod,WT yeast gro inh,Calpain2 inh,Lmaj promast 1uM
COc1ccc(C(OC(=O)c2ccco2)C(=O)NC(C)(C)C)cc1 (configuration not stated),n,n,n,n,n,x
CCOc1ccccc1CNCc1ccc(F)cc1,n,54,n,n,n,n
CN(C)c1ccc(/C=N/NC(=O)c2nonc2N)cc1[N+](=O)[O-],n,n,n,n,n,x
COCCCC/C(=N\OCCN)c1ccc(C(F)(F)F)cc1,x,80,n,n,n,n
Cc1cccc(NC2=Nc3ccccc3N3C2=Nc2c(c(C)nn2-c2ccccc2)C3c2ccc(O)c(O)c2)c1 (configuration not stated),x,n,n,n,n,x
Nc1nonc1C(=O)N/N=C/c1cccc([N+](=O)[O-])c1,x,54,n,n,n,n
Cc1cc[n+](Cc2ccc([N+](=O)[O-])cc2)cc1,n,n,n,n,n,x
Cc1ccc(NCC(=O)N/N=C\C(Br)=C\c2ccccc2)cc1,n,68,n,n,n,n
CCN(CC)CCOC(=O)c1ccc(Cl)cc1Cl,n,n,n,n,n,x
CCOCCN1CCN(c2c3c(nc4cc(-c5ccc(F)cc5)nn24)CCC3)CC1,n,n,n,n,n,x
CC1CC2(C)Oc3ccccc3CC2C(C)C1CNCCCN(C)C (configuration not stated),n,100,n,n,n,n
COc1ccc(C(=O)C(C)Oc2cccc(NC(=O)c3cccc([N+](=O)[O-])c3)c2)cc1 (configuration not stated),n,n,n,n,n,x
Cc1nc(SCC(=O)NCc2ccco2)c2c(C)c(C)sc2n1,x,n,n,n,n,x
CS(=O)(=O)c1ccc2nc(NC(=O)Cc3ccccc3)sc2c1,x,n,n,n,n,x
COC(=O)[C@@H]1CC[C@H](C)[C@@H](c2ccc(C)cc2)N1C(=O)c1ccc(/C=N/O[C@@H](C)CN2CCCCc3nc(C)c(C)cc32)cc1,n,100,n,75,n,n
COc1cccc(NC(=O)C(=O)NCc2ccncc2)c1,n,n,n,n,n,x
O=[N+]([O-])c1ccc(O)c2ncccc12,x,96,n,n,n,n
NNc1nc(-c2ccccc2)cc(-c2ccccc2)n1,n,91,x,70,n,n
CC(C)c1ccccc1NC(=O)COC(=O)Cc1c[nH]c2ccccc12,n,50,n,n,n,n
Cc1ccc(C)n1CCN1CCN(S(=O)(=O)c2ccc(F)cc2F)CC1,x,x,n,x,n,x
CC(=O)Nc1cccc2ncccc12,n,n,n,n,n,x
O=C1c2cc([N+](=O)[O-])cc3cc([N+](=O)[O-])cc(c23)C(=O)N1c1ccccn1,n,90.3,n,n,n,n
CC(C)(C)[C@]1(O)CCN2C[C@H]3c4ccccc4CCc4cccc(c43)[C@@H]2C1,x,57,n,n,n,n
COc1ccc(CC2(CO)CCN(Cc3cccn3-c3ccccn3)CC2)cc1,n,n,n,n,n,x
CC1=C(C(=O)Nc2cc(-c3cccc(F)c3)[nH]n2)C2(CCCCC2)OC1=O,x,100,n,n,n,89
Cc1ccc(C(O)P(=O)(OC2CCCCC2)OC2CCCCC2)cc1 (configuration not stated),n,89.3,n,n,n,n
O=S(=O)(NC1CCCCC1Oc1ccccc1)c1ccccc1 (configuration not stated),x,n,n,n,n,x
CCC(C)Sc1nc(O)c(Cc2ccccc2)c(=O)[nH]1 (configuration not stated),n,n,n,n,n,x
OC1CCN(c2c3c(nc4cc(-c5cccc(F)c5)nn24)CCCC3)CC1,x,n,n,n,n,x
